These results are taken from PubChem BioAssay.

One test deals with Albumin (Bos taurus) (UniProt P02769). Put plainly: bovine serum albumin binders on microarray, profiling panel, artefact control for SMM control protein annotation, biochemical, small-molecule microarray, Alexa647 label, 635/667 nm fluorescence (AID 1118).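 Also: score merges 667 nm emission intensity and signal-to-noise per printed compound spot.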 The settings on record: BSA-A647 binding, fluorescence 635 nm, higher = more signal.
Chain of Albumin (Bos taurus) (P02769 whole entry, looked up): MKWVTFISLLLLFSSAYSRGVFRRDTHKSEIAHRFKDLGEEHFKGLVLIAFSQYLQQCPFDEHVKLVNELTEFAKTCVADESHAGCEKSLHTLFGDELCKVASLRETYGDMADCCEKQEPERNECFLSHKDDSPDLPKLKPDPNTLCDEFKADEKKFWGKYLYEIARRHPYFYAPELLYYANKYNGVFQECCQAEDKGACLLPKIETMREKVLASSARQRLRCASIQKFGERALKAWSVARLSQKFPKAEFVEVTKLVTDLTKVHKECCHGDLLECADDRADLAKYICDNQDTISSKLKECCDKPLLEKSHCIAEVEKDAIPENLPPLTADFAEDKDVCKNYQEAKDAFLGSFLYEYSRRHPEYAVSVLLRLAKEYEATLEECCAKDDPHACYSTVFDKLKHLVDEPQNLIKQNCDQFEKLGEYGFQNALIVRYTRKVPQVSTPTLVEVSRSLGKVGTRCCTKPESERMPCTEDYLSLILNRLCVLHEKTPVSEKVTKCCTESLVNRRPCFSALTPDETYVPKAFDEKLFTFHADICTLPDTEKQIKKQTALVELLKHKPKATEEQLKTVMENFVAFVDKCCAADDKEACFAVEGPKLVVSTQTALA
Test [1] can be described thus: small-molecule microarray binders of probe aXIP, primary screen, biochemical, NeuroSMM set, 635/667 nm fluorescence (AID 1119).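 Also: probe is the protein aXip251-270 applied at 1 µg/mL to compound-printed slides; binding of probe to printed compounds measured as 667 nm fluorescence plus signal to noise.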 Conditions: higher = more signal, called active from +8 up or from −8 down.
Test [2] in a line: small-molecule binders of probe aNOTCH3, primary screen, biochemical, small-molecule microarray, 635/667 nm fluorescence (AID 1120).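 Also: probe is a biotin-tagged antibody raised against NOTCH3 rather than NOTCH3 protein; score merges spot fluorescence near 667 nm with spot signal to noise.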 The settings on record: higher = more signal.
Test [3] can be described thus: small-molecule binders of probe aNOTCH2, primary screen, biochemical, small-molecule microarray, 635/667 nm fluorescence (AID 1121).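 Also: score merges feature fluorescence read at 667 nm with its signal to noise.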 Conditions: higher = more signal.
Test [4] addresses Carbonic anhydrase 2 (Homo sapiens) (UniProt P00918). As to the kind of experiment: CAII small-molecule binders, profiling panel, biochemical, small-molecule microarray, Alexa647-labelled CAII (AID 1122). The settings on record: CAII-A647 binding fluorescence, higher = more signal.
Test [5] is described as follows: COS7 lysate on small-molecule microarray, probe aHis, 635 nm (AID 1123).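 Also: z-score combines 667nm fluorescence intensity with signal-to-noise per printed compound spot.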 Conditions: COS7 cell lysate, fluorescence, higher = more signal.
A short description of test [6]: compound binding in COS7 lysate, probe aLAP1, primary screen, cell lysate, small-molecule microarray (AID 1124).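 Also: lysate comes from COS7 cells expressing LAP1 and is applied at 0.3 µg/mL; score merges spot fluorescence near 667 nm with signal-to-noise over triplicate slides.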 Conditions: probe aLAP1, fluorescence, higher = more signal.
For the next test, the system named is Sam68 (KHDRBS1). As to the kind of experiment: Sam68 small-molecule binders, primary screen, biochemical, small-molecule microarray, 635 nm fluorescence (AID 1125).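 Also: score merges 667 nm channel intensity with signal to noise over triplicate slides.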 Conditions: small-molecule microarray binding, higher = more signal.
For test [7], the system named is Chordin-like protein 2 (CHRDL2). Put plainly: CHRDL2 small-molecule binders, primary screen, biochemical, small-molecule microarray, 635 nm fluorescence (AID 1126).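 Also: printed compound slides probed with Chrdl2 protein at 4 µg/mL for 1 h at 4 C; score merges 667 nm emission intensity with signal to noise over three replicate slides.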 The settings on record: small-molecule microarray binding, fluorescence 635 nm; higher = more signal.
The target of test [8] is Concanavalin-A (Canavalia ensiformis) (UniProt P02866). As to the kind of experiment: ConA small-molecule binders, primary screen, artefact control for SMM control protein annotation, biochemical, small-molecule microarray, Alexa647 label, 635 nm (AID 1127).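 Also: z combines 667 nm emission intensity with signal-to-noise across three replicate slides.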 The settings on record: ConA-A647 binding fluorescence, higher = more signal.
Chain of Concanavalin-A (Canavalia ensiformis) (P02866 whole entry, looked up): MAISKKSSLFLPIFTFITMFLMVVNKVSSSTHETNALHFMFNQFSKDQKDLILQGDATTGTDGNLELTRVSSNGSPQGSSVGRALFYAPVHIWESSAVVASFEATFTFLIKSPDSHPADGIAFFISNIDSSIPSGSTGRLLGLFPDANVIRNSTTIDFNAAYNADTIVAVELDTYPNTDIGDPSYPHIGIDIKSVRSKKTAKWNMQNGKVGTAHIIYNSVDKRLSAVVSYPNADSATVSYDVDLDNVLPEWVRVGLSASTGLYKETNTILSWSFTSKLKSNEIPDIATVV

Active and inactive are the calls of the source.

Turning to `C=C(COC)C(=O)CC[C@@H](OC(C)=O)c1ccccc1OCCO`, the composite z-score in the test with Albumin (Bos taurus) is -0.145; in test [2], 0.183; in [3] it was -0.15; in test [4] it was 0.675; in [5], -0.762; in test [6], 0.583. Also, the values for the composite z-score (with Sam68 (KHDRBS1); in [7]; in test [8]) were 0.789, -0.0113 and -0.0386, respectively. Moreover, in [1], the composite Z-score was -0.975 (inactive).
Regarding `C=CCC(OC(C)=O)[C@@H]1[C@@H](N(Cc2cccc3ccccc23)C(=O)Cc2ccc(OC)cc2)c2cc(OCCCO)ccc2N1C(=O)c1ccc2ccccc2c1` (stereo not given in full), the composite z-score with Albumin (Bos taurus) is 0.226; in test [2] it was 0.0232; in [3], -0.143; in test [4], 0.331; in [5], 0.481; in [6], -0.0588. Further, the composite z-score was -0.278 in the test on Sam68 (KHDRBS1), 0.0839 in test [7] and 0.0699 in test [8]. In addition, in [1], the composite Z-score is -0.0662 (inactive).
For the molecule `O=C1[C@H]2C=C(I)[C@H](C[C@@H]2OCCCCCCO)[C@@]12CO2`, the composite z-score is 0.683 with Albumin (Bos taurus); 0.0876 in [2]; -0.112 in [3]; 0.751 in [4]; -0.298 in [5]; -0.16 in [6]. Further, the composite z-score is -0.747 in the test on Sam68 (KHDRBS1), 1.24 in test [7] and -1.05 in [8]. Moreover, in test [1], the composite Z-score is 0.047 (inactive).
In the case of `COc1ccc(NN2C(C(O)c3ccc(I)cc3)C=CC3C(=O)N(C4CCCCC4)C(=O)C32)cc1` (stereo not given), the composite z-score with Albumin (Bos taurus) is 0.843; in [2], 0.394; in [3] it was -0.075; in test [4], 0.444; in [5], 1.53; in test [6], 0.444. Moreover, the composite z-score in the test with Sam68 (KHDRBS1) is 1.32; in [7], -0.195; in [8], 1.1. In test [1], the composite Z-score was 0.84 (inactive).
For `COCCOC(=O)N1C(=O)[C@@]2(c3ccccc31)[C@H](c1ccc(O)cc1)N1[C@H](c3ccccc3)[C@H](c3ccccc3)OC(=O)[C@H]1[C@@H]2C(=O)N1CCCCCCC1`, the composite z-score came to 0.46 in the test with Albumin (Bos taurus); 1.98 in test [2]; 0.851 in [3]; 0.863 in test [4]; 3.62 in test [5]; 1.18 in test [6]. Also, the results for the composite z-score (with Sam68 (KHDRBS1); in test [7]; in [8]) were 1.3, 1.58 and 1.14, respectively. The composite Z-score in test [1] is 4.53 (inactive).
For `CO[C@H]1O[C@H](CO)[C@@H](OC(=O)Nc2ccc3c(c2)OCO3)[C@H](OC(=O)Nc2ccccc2-c2ccccc2)[C@H]1OC(=O)Nc1ccccc1-c1ccccc1`, the composite z-score stood at 0.287 in the test with Albumin (Bos taurus); 0.214 in test [2]; 0.084 in test [3]; 0.687 in test [4]; 2.27 in test [5]; 0.869 in test [6]. Also, the values for the composite z-score (with Sam68 (KHDRBS1); in test [7]; in [8]) were 1.29, -0.162 and 1.03, respectively. In test [1], the composite Z-score was 0.0432 (inactive).
Take `CN(C)CCCC[C@@H]1NC(=O)[C@H]2C[C@@H](C(=O)O)[C@@H](c3ccc(O)cc3)N2C1=O`: the composite z-score came to 0.705 with Albumin (Bos taurus); 1.65 in [2]; 0.68 in test [3]; 0.946 in [4]; 4.01 in test [5]; 1.31 in test [6]. Further, the composite z-score with Sam68 (KHDRBS1) came out at 1.33; in test [7] it was 1.48; in test [8], 1.24. For the same molecule, the composite Z-score in test [1] was 3.89 (inactive).
Regarding `[N-]=[N+]=Nc1ccccc1[C@H]1OC(c2ccc(OCCCO)cc2)=N[C@@]1(Cc1ccccc1)C(=O)NCC(O)CO` (stereo not given in full), the composite z-score with Albumin (Bos taurus) is 0.793; in test [2], 0.0372; in test [3] it was -0.174; in [4], 0.444; in [5] it was 3.2; in test [6], -0.142. Further, the composite z-score in the test on Sam68 (KHDRBS1) was 0.495; in test [7] it was -0.832; in test [8], 0.962. Besides, in [1], the composite Z-score was 0.0774 (inactive).
Consider `NC(=O)NCC#Cc1ccc2c(c1)[C@]1(C(=O)N2)[C@H](c2ccc(OCCO)cc2)N2[C@H](c3ccccc3)[C@H](c3ccccc3)OC(=O)[C@H]2[C@@H]1C(=O)NC[C@H](O)c1ccccc1`, for which the composite z-score was 0.335 with Albumin (Bos taurus); 0.0237 in [2]; -0.147 in [3]; 0.428 in test [4]; 0.485 in test [5]; -0.146 in test [6]. Also, the composite z-score in the test on Sam68 (KHDRBS1) is -0.449; in test [7], 0.0046; in test [8], 1.03. Besides, the composite Z-score in test [1] was 0.691 (inactive).
For `O=C1C2C=CC(C(O)C3CCCCC3)N(n3cnnc3)C2C(=O)N1Cc1ccccc1` (stereo not given), the composite z-score with Albumin (Bos taurus) was 0.835; in test [2] it was 0.341; in test [3], -0.0527; in test [4] it was 0.597; in test [5] it was 2.23; in test [6], 0.343. Moreover, the composite z-score in the test with Sam68 (KHDRBS1) was 1.29; in test [7], -0.0651; in test [8] it was 0.698. Also, in test [1], the composite Z-score is 0.288 (inactive).
On to `O=C1C2C=CC(C(O)c3cccs3)N(Nc3ccc([N+](=O)[O-])cc3)C2C(=O)N1c1ccccc1` (stereo not given), for which the composite z-score is 0.523 with Albumin (Bos taurus); 0.0105 in test [2]; -0.0694 in test [3]; 0.759 in [4]; 2.08 in test [5]; 0.218 in [6]. Besides, the composite z-score in the test with Sam68 (KHDRBS1) was 0.909; in [7] it was 0.0721; in test [8] it was 0.585. Besides, the composite Z-score in [1] is -0.506 (inactive).
Consider `CCCCN1CC=CC23O[C@@H]4/C=C\CCCOC(=O)C4[C@H]2C(=O)N(C(CO)C(C)C)[C@@H]3C1=O` (stereo not given in full), for which the composite z-score with Albumin (Bos taurus) was -0.745; in test [2] it was -0.0339; in test [3] it was -0.0504; in test [4] it was 0.781; in [5] it was 0.0745; in test [6], -0.158. The composite z-score in the test with Sam68 (KHDRBS1) was 0.239; in test [7] it was -0.0768; in test [8] it was -0.592. Also, the composite Z-score in test [1] was -0.108 (inactive).
Take `C=CCNC(=O)[C@H]1[C@@H]2C(=O)O[C@@H](c3ccccc3)[C@@H](c3ccccc3)N2[C@@H](c2ccccc2OCCO)[C@]12C(=O)N(C(=O)OCCOC)c1ccc(C#Cc3ccc(OC)cc3)cc12`: the composite z-score with Albumin (Bos taurus) is 0.621; in [2], -0.0613; in test [3], -0.146; in test [4] it was 0.609; in test [5], 1.94; in [6], 1.1. In addition, the composite z-score was 1.24 in the test with Sam68 (KHDRBS1), 0.0718 in test [7] and 1.11 in test [8]. For the same molecule, the composite Z-score in [1] was -0.0052 (inactive).
With `COc1ccc(C(=O)Nc2ccc3c(c2)[C@@]2(O[C@H](CCO)[C@@H]([Si](C)(C)c4ccc(OC)cc4)[C@@H]2C)C(=O)N3Cc2ccccc2)cc1`, the composite z-score with Albumin (Bos taurus) was -0.351; in [2], -0.0647; in test [3] it was -0.0357; in [4] it was 0.124; in test [5], 0.88; in test [6], 0.556. Further, the values for the composite z-score (in the test with Sam68 (KHDRBS1); in test [7]; in test [8]) were 0.973, 0.268 and 0.637, respectively. The composite Z-score in test [1] was 0.004 (inactive).
For `[N-]=[N+]=NCc1ccccc1[C@@H]1OC(c2ccc(OCCCO)cc2)=N[C@]1(Cc1ccccc1N=[N+]=[N-])C(=O)O`, the composite z-score in the test with Albumin (Bos taurus) was 1; in [2] it was 0.663; in [3], 0.481; in test [4] it was 0.566; in [5], 2.4; in test [6], 0.262. The composite z-score in the test on Sam68 (KHDRBS1) was 1.31; in [7] it was -0.126; in test [8], 1.13. The composite Z-score in [1] is -0.164 (inactive).
